Source: PubChem
Hits are enriched below; roughly 3.5% of the tested compounds scored in any of these assays.
MITF inh: human MITF inhibition, primary screen. O75030. AlphaScreen MITF homodimerization, bead proximity signal. inhibition, % at 2.6 µM. 0.91% of 650,000 active; in the data active means inhibition above about 50%;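 further: 0% = vehicle wells with protein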
GPR151 ag: human GPR151 activation | Q8TDV0 | PathHunter beta-arrestin GPR151 cells, luminescence | activation, % at 11.2 µM | 1% of 650,000 active | AID 1508602; in the data active means activation above about 4.9%;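 further: 0% = median of compound wells and 100% = cells with positive control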
Target sequence (Q8TDV0 whole entry, looked up): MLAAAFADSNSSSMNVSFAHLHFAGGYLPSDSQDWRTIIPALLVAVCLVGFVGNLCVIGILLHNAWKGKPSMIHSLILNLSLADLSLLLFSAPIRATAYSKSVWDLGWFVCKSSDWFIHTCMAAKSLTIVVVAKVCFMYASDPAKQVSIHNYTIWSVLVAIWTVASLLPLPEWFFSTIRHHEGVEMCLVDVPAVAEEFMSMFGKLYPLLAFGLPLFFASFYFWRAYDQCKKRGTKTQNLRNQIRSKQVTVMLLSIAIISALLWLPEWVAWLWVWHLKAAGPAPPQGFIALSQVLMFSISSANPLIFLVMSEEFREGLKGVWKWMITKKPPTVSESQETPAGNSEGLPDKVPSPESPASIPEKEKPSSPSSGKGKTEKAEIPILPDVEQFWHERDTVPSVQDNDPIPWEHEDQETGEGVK
TEAD-YAP inh: TEAD-YAP interaction inhibition; inhibition, % at 9.12 µM; 1.4% of 640,000 active; HEK-TIYL cells, TEAD-Gal4/YAP UAS-luciferase luminescence; in the data active means inhibition above about 32%;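 further: 0% = median of test compound wells and 100% = reference inhibitor wells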
FBW7 act: human FBW7 E3 ligase activation, primary screen | AlphaScreen FBW7–phospho-cyclin E peptide binding, activator screen | Q969H0 | normalized activity (activation), % at 26.1 µM | 0.13% of 650,000 active; in the data active means normalized activity above about 1.9%;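 further: purified mutant Fbw7 with reduced substrate affinity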
MITF confirm: human MITF inhibition, confirmation; shares compounds with MITF inh; inhibition, % at 2.6 µM; AID 1259372; AlphaScreen MITF homodimerization, biotin/His-MITF beads; 16% of 4,700 active;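 active means inhibition above a cutoff derived from the DMSO control wells, cut at about 28% in these data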;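 further: 0% = MITF dimer wells with DMSO only; inhibitors lower the bead chemiluminescence by keeping MITF from dimerizing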
AlphaScreen DR: AlphaScreen optical interference, dose response counter-screen; AlphaScreen optical interference counterscreen, cell-free; 6% of 480 active; IC50, µM; shares compounds with MITF inh; call rule not given here
AS interf ctr: optically interferes with AlphaScreen signal; shares compounds with MITF inh; LysRS AlphaScreen counterscreen, signal interference, triplicate; inhibition, % at 2.6 µM; 7.6% of 4,700 active;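 active means inhibition above a cutoff derived from the DMSO control wells, cut at about 30% in these data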
Numbers without * were called inactive; · = not tested or not shown.

SMILES	MITF inh	GPR151 ag	TEAD-YAP inh	FBW7 act	MITF confirm	AS interf ctr	others
Cn1c(SCC(N)=O)nnc1-c1cnccn1	8	1	-4	0	·	·
CC1CCCN(S(=O)(=O)c2ccc(C(=O)Nc3cccc4c3C(=O)NC4=O)cc2)C1 (configuration not stated)	11	2	3	0	·	·
Cc1sc2ncnc(NCC(c3ccco3)N(C)C)c2c1C (configuration not stated)	62*	-1	-9	0	13	14
CC(C)(C)NC(=O)NC1(C(F)(F)F)Oc2ccccc2O1	8	0	-2	0	·	·
COC(=O)c1cccc(NC(=O)CCOc2ccccc2)c1	51*	-1	-11	0	0	7
C1=CC2CC1CC2CN1CCN(CCCc2ccccc2)CC1 (configuration not stated)	70*	-3	7	0	8	16
Cc1cccc(C(C)(C)C)c1OCCN1CCOCC1	80*	0	6	0	5	10
Cc1oc(C)c(C(=O)O)c1COc1ccccc1C(=O)O	51*	-1	2	0	14	-3
C=CCNC(=O)N1CCN(Cc2nc3ccccc3n2Cc2ccccc2)CC1	78*	2	-13	0	-4	14
CCC1CCC(c2ccc(C3=N/C(=C/c4ccc5c(c4)OCO5)C(=O)O3)cc2)CC1 (configuration not stated)	11	0	-8	0	·	·
COc1ccc(C(=O)CSc2ncn[nH]2)cc1C	69*	0	-15	0	7	15
CCOC(=O)CS(=O)(=O)c1ccc(C(=O)NCCc2ccc(Cl)cc2)cc1[N+](=O)[O-]	2	-2	1	0	·	·
CCOc1cc(CN2CCC(C(=O)NCC3CCCO3)CC2)ccc1O (configuration not stated)	58*	1	0	0	1	-2
Cc1ccc(CN2CCN(C3CCCCCC3)CC2)cc1	69*	-1	3	0	11	23
COc1ccc(C(=O)N2CCCC(C)C2)cc1[N+](=O)[O-] (configuration not stated)	1	-1	-4	0	·	·
CC(C)(C)n1ncc2c(=O)n(Cc3cccc(Cl)c3)cnc21	62*	1	-12	0	11	13
Cc1ccc(N[C@@H]2OC[C@@H](O)C(O)C2O)cc1N[C@@H]1OC[C@@H](O)C(O)C1O (some centres not stated)	72*	-1	15	0	71*	13
Cc1cc(C)n(C(=O)CCCN2C(=O)c3cccc4cccc(c34)C2=O)n1	-21	3	-3	0	·	·
O=C(Oc1cccc2cccnc12)c1ccc(F)cc1	14	1	-5	0	·	·
COc1ccc(CN2CCC(N3CC(C)OC(C)C3)CC2)cc1OC (configuration not stated)	63*	0	1	0	-7	1
Cn1cccc1CN1CCN(C(=O)c2ccc(F)cc2)CC1	53*	0	4	0	11	18
Cc1ccc(CNC2CCN(c3ccc(C(=O)NCc4ccc5c(c4)OCO5)cc3)CC2)o1	-6	-1	-7	0	·	·
Oc1c(Br)cc(Br)cc1/C=N/Nc1ccccn1	27	-1	18	0	·	·
CCOc1cccc(C2CC(c3ccc(Cl)cc3)=NC(c3cc(Br)ccc3OC)N2)c1O (configuration not stated)	0	0	3	-1	·	·
Cc1csc(=Nc2ccccc2F)n1/N=C/c1ccsc1	10	-2	-12	0	·	·
SMILES	MITF inh	GPR151 ag	TEAD-YAP inh	FBW7 act	MITF confirm	AS interf ctr	others
O=C(NCCc1ccccc1)c1ccc2nc(-c3ccccc3)c(-c3ccccc3)nc2c1	0	0	-4	0	·	·
CC#CC(=O)N1CCC(Cc2ccc(OC)cc2)(C(=O)OCC)CC1	95*	2	-31	0	2	-6
CCCCNC(=O)CCCCCn1nnc2ccccc2c1=O	73*	0	-5	0	0	-1
CCOC(=O)C1CCCCN1Cc1ccc(Br)cc1 (configuration not stated)	55*	0	7	0	14	1
CCN1CCN(CCOCCOc2cccc(Oc3ccccc3)c2)CC1	79*	0	-1	0	6	13
CCOc1ccc(C(=O)NCCCCCC(=O)O)cc1	12	-1	20	0	·	·
CN1CCN(C(CNC(=O)c2ccc(-c3ccccc3)cc2)c2ccsc2)CC1 (configuration not stated)	55*	0	-8	0	1	-4
Cc1cccc(-n2nc([N+](=O)[O-])c(=Nc3ccc(F)cc3)n2O)c1	72*	-1	-15	0	9	6
CCOc1cc(C=C2C(=O)NC(=O)NC2=O)ccc1OCc1ccc(C(=O)O)cc1	15	-1	1	0	·	·
COc1cccc(C(=O)N2CCN(Cc3ccc(Br)cc3)CC2)c1	61*	0	8	0	21	9
O=[N+]([O-])c1ccc(/C=N/NS(=O)(=O)c2ccccc2)s1	-6	1	-3	0	·	·
COc1ccc(Cl)cc1C(=O)NCCCN1CCCC1=O	41	-1	-4	0	·	·
CCN(CC(=O)N1CCC(C)CC1)S(=O)(=O)c1ccc(Cl)cc1	7	1	7	0	·	·
O=C1Nc2c(C(=O)O)cccc2C1=O	71*	-3	2	0	68*	10	AlphaScreen DR=>7.9
Cc1ccc(Cl)cc1NC(=O)CC(NCc1ccccn1)C(=O)O (configuration not stated)	101*	0	-2	0	87*	100*
Cc1ccc(NCC(=O)N/N=C/c2ccc(O)cc2O)cc1	17	0	4	0	·	·
Cc1ccc(CC(=O)N(CCCN(C)C)c2nc3ccc(F)cc3s2)c(C)c1	8	-2	-7	0	·	·
O=c1oc2cc(O)ccc2cc1-c1nnc(Nc2ccc(F)cc2)s1	-3	1	-10	0	·	·
Cc1ccsc1/C=N/NC(=O)COc1ccc2c(c1)OCO2	27	-2	-23	1	·	·
CCOC(=O)c1c(C)oc(NC(=O)c2ccc([N+](=O)[O-])cc2Cl)c1C#N	54*	1	2	0	8	13
CC(C)c1ccc(CN[C@H]2C[C@H]3C(=O)N4CCC[C@@H]4C(=O)N3C2)cc1	21	-1	6	1	·	·
COc1cc(CNCc2ccncc2)cc(OC)c1OC	58*	-1	-1	0	-1	-5
Cc1ccc(S(=O)(=O)NCCc2csc(-c3cccc(F)c3)n2)cc1C	2	1	-10	0	·	·
O=C(c1ccncc1)N1CCN(Cc2ccccc2C(F)(F)F)CC1	69*	0	0	0	-12	-5
CC(Oc1ccc2c(C(F)(F)F)cc(=O)oc2c1)C(=O)NN (configuration not stated)	58*	4	1	0	44*	-4	AlphaScreen DR=>6.6
SMILES	MITF inh	GPR151 ag	TEAD-YAP inh	FBW7 act	MITF confirm	AS interf ctr	others
CCOC(CNC(=O)c1ccc2c(c1)nc(C)n2-c1ccc(CC)cc1)OCC	-5	0	5	0	·	·
O=C1COc2cc(S(=O)(=O)CCC(=O)Nc3cccc4c3CCCC4)c(Cl)cc2N1	5	0	0	0	·	·
O=C1N[C@@H](Cc2ccc(Cl)cc2)C(=O)N2CCN(C(=O)NCc3ccccc3)C[C@H]12	73*	1	10	0	71*	-14	AlphaScreen DR=>6.5
COC(=O)c1c(NC(=O)CCN2CCN(C)CC2)sc2c1CCC2	90*	1	5	0	5	7
CC(C)NC(=O)c1cccc(NC(=O)Nc2ccc(-c3ncnc4[nH]cc(Cl)c34)cc2)c1	78*	0	6	1	88*	-19	AlphaScreen DR=>6.5
COC1OC(COC(c2ccccc2)(c2ccccc2)c2ccccc2)C(OC(C)=O)C(OC(C)=O)C1OC(C)=O (configuration not stated)	1	0	-10	0	·	·
CC(O)CNCCCCOc1ccc2ccccc2c1Br (configuration not stated)	71*	1	3	0	53*	40*
